Experimental data published in PubChem BioAssay AID1159580 (chemical genetic matrix, 2015).
About 2,000 (36%) of roughly 5,500 compounds were called active. About 18% were inconclusive and are not listed. No stated cut-off is given here; in the data, active means normalized growth mostly below about 0.91 (no sharp cut-off); inconclusive means no clear call, values can overlap the other calls; inactive means mostly above about 0.92. Some of the results follow.

Experiment: chemical genetic growth profiling, strain panel (AID 1159580);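 further: tested at 20 µM; growth read once vehicle control cultures reached saturation at 30 °C; 1 = growth at the plate median or of vehicle wells; lower values mean less growth of the strain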
Settings: S. cerevisiae deletion strains, growth OD

Measured: normalized growth

CC1(C)CCC[C@@]2(C)C1[C@@H](O)C[C@]1(C)C2CC[C@@H]2[C@@]3(C)CC[C@H](C(C)(C)O)[C@@H]3CC[C@@]21C (some centres not stated)
inactive: locus YAL013W, strain DEP1, active compounds read low 0.998 | locus YBR021W, strain FUR4, active compounds read low 1.07 | locus YBR229C, strain ROT2, active compounds read low 1 | locus YCL029C, strain bik1, active compounds read low 0.971 | locus YDL035C, strain GPR1, active compounds read low 1.01 | locus YDL074C, strain BRE1, active compounds read low 1.02 | locus YDL101C, strain DUN1, active compounds read low 1 | locus YDL185W, strain tfp1, active compounds read low 0.943 | locus YDL192W, strain arf1, active compounds read low 0.993 | locus YDR101C, strain arx1, active compounds read low 1.01 | locus YDR150W, strain NUM1, active compounds read low 0.992 | locus YDR162C, strain NBP2, active compounds read low 1.04 | locus YDR318W, strain mcm21, active compounds read low 1 | locus YDR388W, active compounds read low 0.986 | locus YDR502C, strain sam2, active compounds read low 0.989 | locus YEL061C, strain CIN8, active compounds read low 1 | locus YER110C, active compounds read low 0.977 | locus YER155C, strain BEM2, active compounds read low 1.01 | locus YER167W, strain BCK2, active compounds read low 0.997 | locus YGL078C, strain dbp3, active compounds read low 1 | locus YGL086W, strain mad1, active compounds read low 1.05 | locus YGL248W, strain PDE1, active compounds read low 1 | locus YGR135W, strain pre9, active compounds read low 0.993 | locus YGR252W, strain gcn5, active compounds read low 1.06 | locus YHR030C, strain SLT2, active compounds read low 0.992 | locus YHR079C, strain IRE1 (second series), active compounds read low 1.01 | locus YHR094C, strain hxt1, active compounds read low 0.981 | locus YHR129C, strain ARP1, active compounds read low 0.997 | locus YHR200W, strain rpn10, active compounds read low 0.984 | locus YIL066C, strain RNR3, active compounds read low 1.03 | locus YIL073C, strain SPO22, active compounds read low 0.941 | locus YIL125W, strain kgd1, active compounds read low 0.972 | locus YIR030C, strain dcg1, active compounds read low 0.996 | locus YJL095W, strain BCK1, active compounds read low 1.02 | locus YJL134W, strain LCB3, active compounds read low 0.991 | locus YJL168C, strain set2, active compounds read low 1.01 | locus YJL187C, strain SWE1 (second series), active compounds read low 1 | locus YJR043C, strain POL32, active compounds read low 1.03 | locus YKL009W, strain mrt4, active compounds read low 1.05 | locus YKL068W, active compounds read low 0.98 | locus YKL085W, strain MDH1 (second series), active compounds read low 1.04 | locus YKL085W, strain MDH1, active compounds read low 1.04 | locus YKL190W, strain CNB1, active compounds read low 0.997 | locus YKR001C, strain vps1, active compounds read low 1.03 | locus YLR039C, strain RIC1, active compounds read low 1.05 | locus YLR058C, strain SHM2, active compounds read low 0.996 | locus YLR102C, strain apc9, active compounds read low 0.995 | locus YLR262C, strain YPT6, active compounds read low 1.04 | locus YLR268W, strain sec22, active compounds read low 0.986 | locus YLR330W, strain CHS5, active compounds read low 0.983 | locus YLR342W, strain FKS1 (second series), active compounds read low 1.01 | locus YLR371W, strain rom2, active compounds read low 0.984 | locus YLR418C, strain cdc73, active compounds read low 1.06 | locus YML016C, strain PPZ1, active compounds read low 0.995 | locus YML032C, strain rad52, active compounds read low 0.983 | locus YML124C, strain tub3, active compounds read low 1.01 | locus YMR078C, strain ctf18, active compounds read low 1.01 | locus YMR223W, strain ubp8, active compounds read low 0.998 | locus YMR263W, strain SAP30, active compounds read low 1 | locus YMR307W, strain GAS1, active compounds read low 1.12 | locus YNL067W, strain RPL9B, active compounds read low 1.02 | locus YNL153C, strain GIM3, active compounds read low 1.02 | locus YNL233W, strain BNI4, active compounds read low 1.03 | locus YNL250W, strain rad50, active compounds read low 0.982 | locus YNL271C, strain bni1, active compounds read low 0.997 | locus YNL298W, strain CLA4, active compounds read low 0.975 | locus YNL307C, strain MCK1, active compounds read low 0.996 | locus YNL322C, strain KRE1, active compounds read low 1 | locus YNR052C, strain pop2, active compounds read low 0.994 | locus YOL012C, strain htz1 1.13 | locus YOL147C, strain pex11, active compounds read low 0.993 | locus YOR061W, strain CKA2, active compounds read low 0.999 | locus YOR069W, strain VPS5, active compounds read low 0.993 | locus YOR136W, strain idh2, active compounds read low 0.988 | locus YOR144C, strain elg1, active compounds read low 0.997 | locus YOR184W, strain ser1, active compounds read low 1.01 | locus YOR316C, strain cot1, active compounds read low 0.985 | locus YPR119W, strain clb2, active compounds read low 1 | locus YPR141C, strain kar3, active compounds read low 0.982 | locus YPR163C, strain tif3, active compounds read low 0.99 | locus YPR167C, strain met16, active compounds read low 0.989 | strain wtn01, active compounds read low 0.986
